According to PubChem BioAssay AID463173 (ICCB-Longwood Screening Facility, Harvard Medical School, 2010):
The whole screen tested about 52,000 compounds, of which about 4,300 (8.3%) were called active. The full list was thinned out, with actives kept by preference. Unmarked numbers belong to inactive results. Cut-off read from the data, not from the text of the source: active = survival mostly below about 52% (no sharp cut-off); inactive = mostly above about 56%.

What follows are compounds tested on DeltatarO mutant (assay: S. aureus survival, RN4220 and DeltatarO strains – OD600, teichoic acid synthesis inhibitors, primary screen (AID 463173)). Conditions: S. aureus RN4220 wild type/DeltatarO growth, OD600, 18 h, stronger effect = lower value, screened at 18.75 µg/mL (by protocol).

Going from `COc1cc(-c2nnc(SCC(=O)Oc3ccccc3Cl)o2)cc(OC)c1OC` to `COc1ccc(-n2nc3ccc(NC(=O)c4c(OC)cccc4OC)cc3n2)cc1`, the survival rises from 84% to 135%.

Compared with `O=C(Nc1ccc(CN2CCCCC2)cc1)c1cccnc1Cl`, `O=C(CN1CCC(n2nnc3cc(C(F)(F)F)ccc32)CC1)Nc1ccc(N2CCCC2)cc1` is higher in survival: 71% for the first, 86% for the second.

Compared with `CCc1ccc(-c2nc(SCC(=O)NCCOC)c(-c3ccc(C)cc3)[nH]2)cc1`, `CCc1ccc(C(=O)c2cn(CC(=O)NCc3ccc(C)cc3)c3nc(C)ccc3c2=O)cc1` is higher in survival: 76% for the first, 98% for the second.

First: Cc1c(Cl)cccc1NC(=O)c1cc(S(=O)(=O)N2CCCCC2)cn1C
Second: Cc1ccc(C)c(N2CCN(C(=O)c3cc(S(=O)(=O)N4CCCC4)cn3C)CC2)c1
The survival of the first is higher: 99% for the first, 64% for the second.

Compared with `COc1cccc(CN2CCc3nc(N4CCN(C)CC4)ncc3C2)c1`, `CCN1CCC(N(Cc2cccc(OC)c2)C(=O)Nc2ccc(C)cc2Cl)CC1` is lower in survival: 84% for the first, 66% for the second.

First: CN(c1ccc(F)cc1)S(=O)(=O)N1CCCC(C(=O)NCc2ccccc2Cl)C1 (centres undefined)
Second: O=C(CSc1cn(CC(=O)N2CCCCC2)c2ccccc12)NCc1ccc(F)cc1
The survival of the first is higher: 81% for the first, 70% for the second.

First: COc1ccc(NC(=O)CCc2c(C)nc3c(c2C)c(=O)n(C)c(=O)n3C)c(OC)c1
Second: COc1ccc(NC(=O)NCC2CCN(Cc3ccccc3F)CC2)c(OC)c1
The survival of the first is higher: 100% for the first, 96% for the second.

Going from `COc1ccc2c(c1)c(=O)c(S(=O)(=O)c1ccccc1)cn2CC(=O)Nc1ccc(C)c(Cl)c1` to `Cc1ccc2c(=O)c(C(=O)c3ccc(F)cc3)cn(CC(=O)NCc3ccccc3)c2n1`, the survival falls from 97% to 82%.

Going from `COc1ccccc1CNC(=O)CCC1N=C2c3ccccc3N=C(SCC(=O)NCCc3ccc(OC)c(OC)c3)N2C1=O` (centres undefined) to `Cc1ccc(CCNC(=O)CCCn2nc(C)c3c(C)n(-c4ccccc4)nc3c2=O)cc1`, the survival falls from 92% to 87%.

Compared with `Cn1nc(C(=O)N2CCN(c3ccccc3F)CC2)c2c1-c1ccccc1S(=O)(=O)C2`, `COc1ccccc1N1CCN(C(=O)c2nn(C)c3c2CS(=O)(=O)c2ccccc2-3)CC1` is higher in survival: 60% for the first, 61% for the second.

Going from `O=C(CSc1ncn[nH]1)N1CCOCC1` to `Cc1cccc(C)c1OCC(=O)N1CCC(c2nc3ccccc3o2)CC1`, the survival rises from 73% to 86%.

Going from `Cn1c(=O)n(C)c2cc(NC(=O)C(F)(F)F)ccc21` to `Cn1c(=O)n(C)c2cc(N3CCOCC3)c(NS(=O)(=O)c3ccc(Cl)cc3)cc21`, the survival falls from 94% to 75%.

Going from `Cc1cc2c(cc1NS(=O)(=O)c1ccc(Br)cc1)n(C)c(=O)c(=O)n2C` to `CCc1ccc(S(=O)(=O)Nc2cc3c(cc2C)n(C)c(=O)c(=O)n3C)cc1`, the survival falls from 109% to 64%.

First: Cc1ccc(S(=O)(=O)Nc2cc3c(cc2N2CCOCC2)n(C)c(=O)n3C)cc1
Second: CC(C)Cc1ccc(S(=O)(=O)Nc2cc3c(cc2N2CCOCC2)n(C)c(=O)c(=O)n3C)cc1
The survival of the first is higher: 90% for the first, 79% for the second.

Compared with `Cn1c(=O)c(=O)n(C)c2cc(N3CCOCC3)c(NS(=O)(=O)c3ccc(F)c(Cl)c3)cc21`, `Cc1cc(N2CCC(C(=O)Nc3ccc(F)cc3F)CC2)n2nc(C)c(-c3ccc(Cl)cc3)c2n1` is higher in survival: 67% for the first, 86% for the second.

First: Cc1ccc(NC(=O)C2CCN(S(=O)(=O)c3ccc4c(c3)CCCC(=O)N4)CC2)cc1N(C)C
Second: CCn1cc(C(=O)NCc2ccc(Cl)cc2)c(=O)c2cc(S(=O)(=O)N(C)C3CCCCC3)ccc21
The survival of the first is higher: 120% for the first, 70% for the second.

Going from `Cc1nn(CCCC(=O)NCc2ccccc2)c(=O)c2cc3sccc3n12` to `Cc1cccn2c(=O)c3cc(C(=O)NCc4ccccc4Cl)sc3nc12`, the survival falls from 76% to 62%.

First: N#CCNC(=O)c1cccc(I)c1
Second: Cc1cccc(NC(=O)Nc2ccc(Br)cc2)n1
The survival of the first is lower: 89% for the first, 126% for the second.

Going from `COc1cccc(-c2nnc3n(Cc4ccc(F)cc4)c(=O)c4ccccc4n23)c1` to `Cc1ccc(C(=O)c2cn(Cc3ccc(F)cc3)c3nc(C)ccc3c2=O)cc1`, the survival rises from 84% to 85%.

Going from `Cc1ccc(NC(=O)[C@H](Cc2ccccc2)N2Cc3ccccc3C2=O)cc1` to `Cc1ccc(C(=O)c2cn(Cc3ccccc3)c3nc(C)ccc3c2=O)cc1`, the survival falls from 81% to 76%.

Compared with `CCN1CCC(N(Cc2ccc3c(c2)OCO3)C(=O)Nc2cccc(C)c2C)CC1`, `Cc1cccc(OCC(=O)N2CCC(c3nc4ccccc4o3)CC2)c1C` is lower in survival: 94% for the first, 81% for the second.

Going from `COCCN1C(=O)C(=O)/C(=C(/O)c2ccccc2)C1c1ccccc1` (centres undefined) to `CCc1ccc(C2c3c(oc4ccc(F)cc4c3=O)C(=O)N2CCc2ccc(OC)cc2)cc1` (centres undefined), the survival falls from 102% to 94%.

Going from `Cc1ccc(C(=O)c2cn(Cc3cccc(C)c3)c3nc(C)ccc3c2=O)cc1` to `Cc1ccc(C(=O)c2cn(Cc3ccc(Cl)cc3)c3nc(C)ccc3c2=O)cc1`, the survival falls from 54% to 34%.

First: Cc1cc(NC(=O)C2C3C(=O)N(c4ccccc4Cl)C(C(=O)NC(C)(C)C)C34C=CC2(C)O4)no1 (centres undefined)
Second: CC(C)(C)C(=O)Nc1c(C(=O)N2CCN(c3ccc(F)cc3)CC2)oc2ccccc12
The survival of the first is higher: 108% for the first, 80% for the second.

Compared with `Cc1ccccc1OCC(=O)Nc1nnc(SCc2cc(=O)n3cc(Cl)ccc3n2)s1`, `COc1ccc(CNC(=O)c2cc3c(=O)n4cccc(C)c4nc3s2)cc1` is lower in survival: 84% for the first, 68% for the second.

Going from `Cc1ccc(-n2c(=O)c3ccc(C(=O)NCc4ccco4)cc3n(CC(=O)Nc3ccc(C)c(F)c3)c2=O)cc1` to `COc1ccc(N(C(=O)/C=C\C(=O)Nc2ccc(Cl)cc2)C(C(=O)NCc2ccco2)c2ccc(C)cc2)cc1` (centres undefined), the survival rises from 84% to 115%.

First: CCOc1cccc(CC(=O)NCc2ccc3c(c2)CCN3C(=O)c2cccc(C)c2)c1OCC
Second: O=C(Cn1ncc2c3ccccc3n(Cc3ccc(F)cc3)c2c1=O)NCCC1=CCCCC1
The survival of the first is lower: 54% for the first, 85% for the second.

First: Cc1cccc(N2CCN(C(=O)C3CCN(C(=O)c4cc5sccc5n4C)CC3)CC2)c1C
Second: Cn1c(C(=O)N2CCCC(C(=O)N3CCN(c4ccccc4)CC3)C2)cc2sccc21 (centres undefined)
The survival of the first is lower: 53% for the first, 89% for the second.

Going from `CCc1ccc(OC(C)C(=O)N2CCC(c3nc4ccccc4o3)CC2)cc1` (centres undefined) to `Cc1cccc(OC(C)C(=O)N2CCC(c3nc4ccccc4o3)CC2)c1C` (centres undefined), the survival falls from 85% to 75%.

Going from `O=C(CC1CCCCC1)Nc1ccccn1` to `CC1CCCCN1C(=O)C1COc2ccccc2O1` (centres undefined), the survival falls from 73% to 65%.

Compared with `COc1ccc(N2C(=O)C(C)C(Cc3ccc(C)cc3)C2=O)cc1` (centres undefined), `Cc1ccc(-n2nc3ccc(NC(=O)c4cc5ccccc5o4)cc3n2)cc1` is lower in survival: 103% for the first, 70% for the second.

First: CCC(=O)Nc1ccc(NC(=O)c2ccc(F)cc2)nc1
Second: CCN(c1ccccc1)c1nnc(NC(=O)Nc2cccc(Br)c2)s1
The survival of the first is higher: 85% for the first, 80% for the second.

First: CCc1ccc(-n2nc3ccc(NC(=O)c4cc(Cl)c(OC)c(Cl)c4)cc3n2)cc1
Second: Cc1ccc2oc(-c3ccc(NC(=O)c4oc5ccc(Cl)cc5c4C)cc3)nc2c1
The survival of the first is higher: 83% for the first, 66% for the second.

Compared with `Cc1c(C(=O)Nc2ccncc2)oc2ccccc12`, `Cc1ccc2oc(C(=O)Nc3cccc(-c4nc5ccccc5s4)c3)c(C)c2c1` is lower in survival: 98% for the first, 55% for the second.

First: CCOc1ccc(NC2=NCCC(=O)N2Cc2cccs2)cc1
Second: CCOC(=O)CNC(=O)c1cc2c(=O)n3cccc(C)c3nc2s1
The survival of the first is lower: 83% for the first, 179% for the second.

First: O=C(O)c1nnc(Cl)c2ccccc12
Second: Cc1nc(-c2ccc(Cl)cc2)sc1CCNC(=O)C(=O)Nc1ccccc1C#N
The survival of the first is higher: 91% for the first, 80% for the second.

In the case of `CCCCNC(=O)c1cc2c(=O)n3cccc(C)c3nc2s1`, the survival is reported as 150%.

In the case of `Cc1ccc(Cl)cc1N1CCN(C(=O)c2nn(C)c3c2CS(=O)(=O)c2ccccc2-3)CC1`, the survival is reported as 58% (active).
In the case of `Cn1c(=O)c(=O)n(C)c2cc(N3CCOCC3)c(NS(=O)(=O)c3ccc(Cl)cc3)cc21`, the survival is reported as -1% (active).
`CCc1ccc(S(=O)(=O)Nc2cc3c(cc2N2CCOCC2)n(C)c(=O)c(=O)n3C)cc1` was tested, and the survival was 6% (active).
`Cc1ccc(S(=O)(=O)Nc2cc3c(cc2C)n(C)c(=O)c(=O)n3C)cc1` was tested, and the survival was -2% (active).
In the case of `CCN1CCC(N(Cc2cccc(OC)c2)C(=O)Nc2cccc(C)c2C)CC1`, the survival is reported as 20% (active).
With `Cc1ccc(Cn2cc(C(=O)c3ccc(C)cc3)c(=O)c3ccc(C)nc32)cc1` the survival was 24% (active).
With `Cc1ccc(C(=O)c2cn(Cc3cccc(Cl)c3)c3nc(C)ccc3c2=O)cc1` the survival was 60% (active).
For `Cc1ccc(CNC(=O)Cn2cc(C(=O)c3ccc(F)cc3)c(=O)c3ccc(C)nc32)cc1`, the survival was 52% (active).
With `Cc1cccc(N2CCN(C(=O)C3CCCN(C(=O)c4cc5sccc5n4C)C3)CC2)c1C` (centres undefined) the survival was 53% (active).
With `COc1ccccc1OCC(=O)N1CCC(c2nc3ccccc3o2)CC1` the survival was 0% (active).
For `CC(Oc1ccccc1F)C(=O)N1CCC(c2nc3ccccc3o2)CC1` (centres undefined), the survival was -1% (active).
`Cc1ccc(-n2nc3ccc(NC(=O)c4oc5ccc(C)cc5c4C)cc3n2)cc1` was tested, and the survival was 38% (active).
`Cc1ccc(-n2nc3ccc(NC(=O)c4oc5ccccc5c4C)cc3n2)cc1` was tested, and the survival was 31% (active).
For `COc1cc(C(=O)Nc2ccc3nn(-c4ccc(F)cc4)nc3c2)cc(OC)c1OC`, the survival was 45% (active).
`Cc1ccc(CNC(=O)c2cc3c(=O)n4cccc(C)c4nc3s2)cc1` was tested, and the survival was 54% (active).
`Cc1cccn2c(=O)c3cc(C(=O)NCC(C)C)sc3nc12` was tested, and the survival was 63% (active).
